The source of these data is PubChem BioAssay AID449762 (Southern Research Specialized Biocontainment Screening …, 2010).

The campaign covered roughly 330,000 compounds. About 1,900 (0.58%) were called active. About 4% were inconclusive and are not listed. Rule as the data show it: inconclusive = inhibition above about 70% without an active follow-up result; inactive = below that. A selection follows. Entries with a potency or affinity are not part of this list.

This assay in a line: M. tuberculosis growth inhibition, HTS (AID 449762).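 Also: bacterial growth assessed after seven days of incubation.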 The note with it: M. tuberculosis H37Rv growth inhibition, 7H9 media; at 25 µM; active compounds read high.
What is called inhibition is the change of the read-out against control, counted positive when it falls. With `Cc1nn(Cc2ccc(Cl)cc2Cl)c(C)c1NC(=O)CCl`, the inhibition is 70.1% (inactive).

With `Cc1ccc(CCNC(=O)C2CC(c3cccc(F)c3)=NO2)cc1` (stereo unspecified), the inhibition is 0.56% (inactive).

Turning to `C=CCOc1ccc(CNc2nccs2)cc1OC`, the inhibition was -5.03% (inactive).

As for `C=CCOc1c(Cl)cc(CNc2nccs2)cc1OC`, the inhibition was 56.1% (inactive).

Regarding `CCCOc1ccc(C(=O)N/N=C/c2c[nH]c3ccc(Br)cc23)cc1`, the inhibition was 1.55% (inactive).

For the molecule `Cc1cc(Nc2ccccc2)c2c([N+](=O)[O-])cc(C)c(C)c2n1`, the inhibition is 6.4% (inactive).

As to `COc1ccccc1Nc1cc(C)nc2c(C)ccc([N+](=O)[O-])c12`, the inhibition is -0.28% (inactive).

Consider `COC(=O)C1=C(COc2ccc(C=O)cc2OC)NC(=O)NC1c1cc(C)ccc1C` (stereo unspecified), for which the inhibition was -8.91% (inactive).

Turning to `Cc1cc(C)c2oc(=O)cc(CN3CCC(C)CC3)c2c1`, the inhibition was 5.8% (inactive).

As for `Cc1coc2c(C)c3oc(=O)c(CCC(=O)N4CCC(C(=O)NCCCC(=O)O)(c5ccccc5)CC4)c(C)c3cc12`, the inhibition was 5.29% (inactive).

For `CC12CCC(C(=O)Nc3cccnc3)(CC1=O)C2(C)C` (stereo unspecified), the inhibition is -6.21% (inactive).

For `O=C(NCC1CCCO1)c1ccc([N+](=O)[O-])o1` (stereo unspecified), the inhibition is -10.8% (inactive).

For `O=C(NN(c1ccccc1)c1ccccc1)c1ccc([N+](=O)[O-])o1`, the inhibition was 56.9% (inactive).

With `C=CCn1c(SCC(=O)NCC2CCCO2)nc2scc(-c3ccccc3)c2c1=O` (stereo unspecified), the inhibition was -12.7% (inactive).

In the case of `CCOCCCNC(=S)NCCCNc1nc2cc3c(cc2cc1C#N)OCO3`, the inhibition is -2.17% (inactive).

As to `Cc1ccc(C(=O)/C=C/Nc2ccc(S(=O)(=O)Nc3cc(C)nc(C)n3)cc2)cc1`, the inhibition was 4.23% (inactive).

For the molecule `CCOc1cc(/C=N/NC(=O)C(=O)Nc2cc(Cl)ccc2C)ccc1O`, the inhibition was 5.58% (inactive).

`CC(=O)c1cnn(-c2ccccc2)c1C`: the inhibition is -0.96% (inactive).

On to `Cc1c(C(=O)NCc2ccccc2)cnn1-c1ccccc1`, for which the inhibition is 0.38% (inactive).

Take `O=C(NN=C1CCCCCC1)c1ccc(Cl)s1`: the inhibition was -7.6% (inactive).

For the molecule `O=C(Nc1ccc(N2CCN(C(=O)c3ccccc3F)CC2)cc1)c1cncc(Br)c1`, the inhibition was 32.6% (inactive).

Turning to `COc1ccc(NC(=O)CN(C)CC(=O)N(C)C2(C#N)CCC(C)CC2)cc1` (stereo unspecified), the inhibition is 6.58% (inactive).

As for `O=C1Nc2ccccc2/C1=N\c1sc2c(c1C(=O)Nc1ccccc1)CCCC2`, the inhibition is -6.89% (inactive).

As for `COc1ccc(-c2noc(N3CCC(C(=O)Nc4ccccc4F)CC3)n2)cc1`, the inhibition is -6.51% (inactive).

`COc1ccc(N2CCc3c(C)nc(SC)nc32)cc1`: the inhibition was 37.6% (inactive).

As to `CSc1nc(C)c2c(n1)N(c1ccc(F)cc1)CC2`, the inhibition is 5.53% (inactive).

Regarding `Cc1cccc(NC(=O)Cn2nnc(-c3cccs3)n2)c1C`, the inhibition is 4.16% (inactive).

In the case of `Cc1cc2ccccc2c(=O)n1CC(=O)NCC(=O)N1CCN(c2ccccc2)CC1`, the inhibition was 3.46% (inactive).

As to `CC12CCC(C(=O)N3CCCCCC3)(OC1=O)C2(C)C` (stereo unspecified), the inhibition was 0.66% (inactive).

As to `O=C(c1ccc2nc(N3CCOCC3)sc2c1)N1CCCC1`, the inhibition is -5.7% (inactive).

Regarding `O=C(c1ccc2nc(N3CCOCC3)sc2c1)N1CCN(C(=O)c2ccco2)CC1`, the inhibition was -6.14% (inactive).

As for `Cc1ccc(S(=O)(=O)N(C)c2ccc(OCC(=O)Nc3ccc(C(=O)N(C)C)cc3)cc2)cc1C`, the inhibition is -1.34% (inactive).

Regarding `Cn1cc(C(=O)N/N=C/C2=C(N3CCOCC3)C(=C/c3ccc([N+](=O)[O-])cc3)/CC2)ccc1=O`, the inhibition was 2.15% (inactive).

On to `COc1cc(C(=O)NC(=S)Nc2ccc3[nH]c(=O)[nH]c3c2)cc(OC)c1OC`, for which the inhibition was 5.44% (inactive).

Take `COCCCN1C(=O)C(=O)/C(=C(/O)c2ccc(OC)cc2)C12C(=O)N(C)c1ccccc12` (stereo unspecified): the inhibition is 0.02% (inactive).

For the molecule `O=C(/C=C\c1cccs1)c1c(O)ccc2ccc(=O)oc12`, the inhibition is 69.8% (inactive).

For `CCN(CC)S(=O)(=O)c1ccc2oc(SCC(=O)NC3CC3)nc2c1`, the inhibition is -7.6% (inactive).

For the molecule `CCN(CC)S(=O)(=O)c1ccc2oc(SCC(=O)NCc3ccccc3)nc2c1`, the inhibition is -7.94% (inactive).

For `COC(=O)C1=C(C)N(c2ccc(OC)cc2)C(=O)/C1=C\c1cccs1`, the inhibition is -1.06% (inactive).

As for `CC(=O)c1ccc(OCC(=O)c2cc(C)n(-c3ccc4c(c3)OCO4)c2C)cc1`, the inhibition was -1.32% (inactive).

As to `O=C(c1cc(Br)ccc1Cl)N1CCN(c2ncccn2)CC1`, the inhibition is 6.19% (inactive).

For `COCCN(C(=S)Nc1cccc(C)c1C)C(C)c1ccco1` (stereo unspecified), the inhibition was 4.25% (inactive).

On to `CCCNC(=O)C(Cc1ccccc1)NC(=O)c1ccc(C(C)(C)C)cc1` (stereo unspecified), for which the inhibition is -2.64% (inactive).

`CC(=O)C1=C(O)C(=O)N(c2cccc(Br)c2)C1c1ccc(Br)cc1` (stereo unspecified): the inhibition is 1.06% (inactive).

Regarding `COc1ccc(-c2noc(CSc3nc(-c4ccccc4)cc(=O)[nH]3)n2)cc1`, the inhibition was -1.49% (inactive).

`CC1CCC2(CC1)N=C(N)Nc1nc3ccccc3n12` (stereo unspecified): the inhibition was 11.2% (inactive).

For `NC1=NC2(CCCC2)n2c(nc3ccccc32)N1`, the inhibition was 1.5% (inactive).

As to `O=C(O)c1cc(-c2ccccc2)nc2ccccc12`, the inhibition was -1.59% (inactive).

Take `c1ccc(-c2cc3c(ccc4nonc43)nn2)cc1`: the inhibition was -0.15% (inactive).

Take `COc1cc(C(=O)NCC(c2cccs2)N2CCOCC2)cc(OC)c1OC` (stereo unspecified): the inhibition is 7.52% (inactive).

Take `COc1ccc2c(c1)O/C(=C\c1ccco1)C2=O`: the inhibition is -4.09% (inactive).

Consider `CCC(=O)Oc1ccc2c(c1)O/C(=C\c1ccco1)C2=O`, for which the inhibition was 6.29% (inactive).

With `Cc1ccccc1OCC(O)Cn1c(N2CCCCC2)nc2c1c(=O)[nH]c(=O)n2C` (stereo unspecified), the inhibition was 6.49% (inactive).

For `Cc1cc(C)nc(-n2ncc3c2CC(c2ccccc2C)CC3=O)n1` (stereo unspecified), the inhibition is 3.74% (inactive).

On to `Cc1ccc(O)c(-c2cc(-c3ccccc3F)[nH]n2)c1`, for which the inhibition was 33.9% (inactive).

`Cc1ccc(-c2cc(-c3ccc(C)cc3O)[nH]n2)cc1`: the inhibition was 17.4% (inactive).

`O=C1CN(C(=O)COC(=O)CCC(=O)c2ccc(F)cc2)c2ccccc2N1`: the inhibition was -6.63% (inactive).

Take `CCOCCn1c(CN2CCN(C(=O)c3ccco3)CC2)nc2c1c(=O)n(C)c(=O)n2C`: the inhibition is 5.24% (inactive).

Consider `COc1cc(C(=O)OC2CC3CCC2(C)C3(C)C)ccc1OC(C)=O` (stereo unspecified), for which the inhibition was -10.7% (inactive).

As for `O=c1cc(-c2ccccc2)nc(Cc2c(Cl)cccc2Cl)[nH]1`, the inhibition is 8.31% (inactive).

Take `COCc1cc(=O)[nH]c(Cc2c(Cl)cccc2Cl)n1`: the inhibition was 3.62% (inactive).
